# High-throughput results (PubChem)
# SARS PLpro yeast: blocks SARS-CoV papain-like protease in a yeast assay. S. cerevisiae expressing SARS-CoV PLpro, growth rescue. Potency, µM (doses to about 32.9 µM), for inactives: top-dose activity, positive = growth rescue, actives largely listed as activators. actives 0.19% (n = 330,000). AID 485353; calls by dose curve; further: potency means the concentration at half of the fitted maximal effect; 0% is about no effect; nearly all actives have a fitted effect of over 55% in size
# Pf growth 96h: inhibits malaria parasite growth, 96 h | Potency, µM (highest dose often 28.7 µM), for the others: top-dose activity change, negative = inhibition, most hits filed as inhibitors | actives 6.9% (n = 320,000) | P. falciparum luciferase reporter growth, 96 h; further: potency means the concentration at half of the fitted maximal effect; on the % scale 0 is the no-effect control and ±100 the full control effect
#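 Readout is luminescence from an integrated firefly luciferase in P. falciparum. Red cells, 2% hematocrit and 0.05% parasitemia final, were cultured with compound through two parasite generations (96 hours) at 37 C, 5% CO2.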
# HCV inh: inhibitors of hepatitis C virus infection | Huh7.5.1 HCVcc-Cre infection, luciferase reporter, 44 h | Potency, µM (highest dose often 41.8 µM), without a hit: at the top dose activity change, negative = inhibition, hits mostly inhibitors | actives 3.4% (n = 340,000) | AID 651820; further: potency means the concentration at half of the fitted maximal effect; on the % scale 0 is the no-effect control and ±100 the full control effect
#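 Luciferase read-out (15 sec integration) after a 15 min room-temperature substrate step quantifies HCVcc-Cre infection. Cells, 1,000 per well, had compound added 4 h post-plating, then virus at ~0.5 moi, and were cultured 44 h.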
# Pf growth 48h: inhibits P. falciparum growth in the first generation, 48 h | actives 5.9% (n = 310,000) | P. falciparum luciferase growth in erythrocytes, 48 h | AID 504832 | Potency, µM (top dose mostly 28.7 µM), for inactives: at the highest dose activity change, negative = inhibition, usual class: inhibitors; further: potency means the concentration at half of the fitted maximal effect; on the % scale 0 is the no-effect control and ±100 the full control effect
#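 Here the parasites carry a stable luciferase gene and grow inside erythrocytes in Albumax-based RPMI medium with compound for one erythrocytic cycle. Activity is scored as loss of luminescent signal.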
# Sm TGR inh: blocks Schistosoma mansoni thioredoxin glutathione reductase | Potency, µM (highest dose often 114 µM), inactives show at the top dose activity change, negative = inhibition, most hits filed as inhibitors | purified TGR, DTNB reduction, TNB absorbance 405 nm | actives 3% (n = 360,000); further: potency means the concentration at half of the fitted maximal effect; on the % scale 0 is the no-effect control and ±100 the full control effect; nearly all actives have a fitted effect of over 60% in size
#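 TGR 20 nM + NADPH 100 uM (dispensed conc.), cpd preinc 15 min RT; start with NADPH (500 uM addition) then DTNB (15 mM addition). Kinetic TNB absorbance, 405 nm filter. Four-parameter Hill fit across titration.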
# HCMV inh: human cytomegalovirus inhibition. HFF cells, HCMV-luciferase reporter, 72 h; active compounds read low. activity change, negative = inhibition, % at 57.5 µM. actives 4.5% (n = 410,000); in the data active means activity change below about -60%; inconclusive means no clear call, values can overlap the other calls; inactive means above about -39%; further: on the % scale 0 is the no-effect control and ±100 the full control effect
#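 Inhibition of viral replication was scored as loss of reporter luminescence in HFFs infected with HCMV-luciferase (MOI 1 PFU/cell) for 72 h; compounds tested at 2 doses, normalized to buffer and Salinomycin controls.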
# * marks the source's active call; other numbers are inactive results; ? = inconclusive; · = no result given; [ ] = another dose, or the depositor's remark. A selection: hits, their analogues and other compounds. The true share with any hit is near 15%. Unless noted, the call rests on the fitted dose curve; in most records, active means well fitted curve in the direction sought with a large enough effect; inconclusive means small, poorly fitted or top-dose-only effect, or another doubt; inactive means no such curve, though single readings can be large; an effect the other way counts as inactive or inconclusive.
SMILES,SARS PLpro yeast,Pf growth 96h,HCV inh,Pf growth 48h,Sm TGR inh,HCMV inh
CN(C)CCCOC(=O)c1ccc(Cl)cc1Cl,·,53.3%,14.8%,24.8%,-0.3%,2.5
CCN1C(=O)C(Cc2nc3ccccc3c(=O)n2C)c2cc(C)ccc21 (centres undefined),·,·,·,·,9.5%,-9.9
Cc1cc2nc(C3CCCN(C(=S)Nc4ccccc4C)C3)[nH]c2cc1C (centres undefined),-13.8%,28.2%,10µM*,24.1%,-17.1%,-17.3
O=C(Nc1ccc2c(c1)CCCN2C(=O)c1ccccc1)c1ccccc1Br,-0.3%,-6.7%,?,?,10.5%,-70.2*
CCOC(=O)c1ccc(N2C(=O)c3[nH]nc(-c4ccc(OC)cc4)c3C2c2ccccc2Cl)cc1 (centres undefined),·,·,·,·,17.0%,10.6
O=C1C=C(NCc2ccccc2)CCC1,-3.5%,31.5%,10.5%,-1.2%,-3.2%,-13.2
Cc1nn(C)c(C(=O)NNC(=S)NCC(C)C)c1Cl,-7.5%,?,12.4%,-3.2%,1.4%,12.3
CCn1c2ccccc2c2cc(CN3CCN(Cc4ccccc4C)CC3)ccc21,·,·,·,·,-0.6%,122.8
CCn1c(SCC(=O)c2ccc(Cl)cc2)nnc1C(C)C,-25.0%,?,-0.2%,32.2%,0.0%,39.2
C=CCN(CC=C)c1cnn(-c2nc3ccccc3[nH]2)c(=O)c1Cl,-6.8%,·,-1.5%,-22.0%,-6.8%,52.9
CC(Sc1nnc(-c2ccncc2)n1C)C(=O)Nc1nccs1 (centres undefined),1.7%,?,4.9%,7.1%,-1.3%,4.2
CCc1ccc(-c2cc(C(=O)N/N=C/c3c[nH]c4ccccc34)[nH]n2)cc1,-6.5%,12.8%,?,28.5%,7.8%,0.2
N#CC(C#N)=C1C=CC=CN1/C(=C\c1ccco1)C(=O)c1ccc(Br)cc1,-42.9%,?,?,?,2.24µM*,-96.6*
CCc1ccccc1-n1nnc(-c2nc(-c3ccccc3F)no2)c1C,·,·,·,·,1.5%,47.0
Cc1cc(-c2ccccc2)nc2c(Br)c(=O)[nH]n12,1.1%,10.4%,14.7%,-22.4%,44.7µM*,-12.6
CCOC(=O)c1c(-c2ccccc2)oc2ccc(OC(C)C(=O)O)cc12 (centres undefined),-1.3%,31.8%,11.0%,-11.0%,1.5%,-25.6
C(=N\N=C\c1ccccn1)/c1ccccn1,-2.5%,?,5.5%,13.1µM*,0.4%,6.1
COc1ccc(-c2oc3ccc(-c4cc(OC)c(OC)c(OC)c4)cc3c2-c2ccc(OC)cc2)cc1,·,·,-2.5%,·,·,-5.7
COc1ccccc1C(=O)NCc1ccc(-c2nc3ccccc3s2)cc1,17.0%,-27.2%,15.8%,166.9%,?,-60.6*
COc1cccc(C(=O)N(Cc2ccco2)c2ccccn2)c1,·,·,·,·,-19.3%,-0.1
O=C1NCCN(Cc2ccc(Cl)c(F)c2)C1CC(=O)N1CCCO1 (centres undefined),-0.9%,?,2.2%,-15.4%,?,15.1
C#CCN(C[C@H]1[C@H](OC(=O)Nc2c(C)noc2C)[C@H](OC(=O)Nc2c(C)noc2C)C[C@@H](C(=O)OC)[C@H]1C(=O)OC)S(=O)(=O)c1ccc(C)cc1,·,·,·,·,·,-1.6
Cc1ccc(NC(=O)c2ccc(-c3nn(C)c(=O)c4ccccc34)cc2)cc1,3.9%,10.4µM*,12.6µM*,·,0.4%,-37.5
CC(=O)c1cccc(NC(=O)CSc2nnc(C(C)N(C)C)n2-c2ccc(F)cc2)c1 (centres undefined),-1.2%,9.0%,8.0%,-8.1%,17.9%,3.0
COc1ccc(C2CC(=O)Oc3c(C(CCN4CCN(c5ccccc5)CC4)c4ccc(N(C)C)cc4)c(OC)cc(OC)c32)cc1 (centres undefined),7.2%,10.4µM*,-6.9%[8.37 µM],9.28µM*,-14.1%,-22.7
SMILES,SARS PLpro yeast,Pf growth 96h,HCV inh,Pf growth 48h,Sm TGR inh,HCMV inh
CC(C)C1Nc2ccc(S(N)(=O)=O)cc2C2C=CCC21 (centres undefined),3.0%,·,11.2µM*,?,12.6µM*,-17.1
CCc1c(-c2ccccc2F)ncn1Cc1cccc(-c2ccccc2)c1,·,·,·,·,·,-71.5*
CC1CCN(S(=O)(=O)c2ccc(NC(=O)CN3CCCC(C)C3)cc2)CC1 (centres undefined),-4.2%,11.7µM*,-20.6%,·,-3.3%,-12.0
COc1ccc(CNc2oc(-c3cccc4ccccc34)nc2C#N)cc1,19.0%,-2.5%,-7.3%,14.0%,-19.8%,41.9
O=C(Cn1nc(Cc2cccnc2)c2ccccc2c1=O)Nc1ccc(F)c(Cl)c1,·,·,·,·,0.0%,-31.3
CC(=O)c1ccc(NC(=O)C2C3CCC(C3)C2C(=O)O)cc1 (centres undefined),-6.9%,13.1µM*,9.6%,-4.6%,?,36.6
COc1ccccc1-[n+]1c(C)cc(/C=C2\Sc3ccccc3N2C)cc1C,-23.3%,0.586µM*,?,0.928µM*,12.1%,-80.4*
CCn1c(SCC(=O)Nc2ccccc2OC)nc(O)cc1=O,1.3%,-11.7%,5.7%,22.3%,9.9%,-12.0
COc1ccc(Nc2nc3ccccc3n3cnnc23)cc1,-5.7%,·,20µM*,-16.1%,3.3%,36.3
COc1ccc(NC(=O)c2cnn(-c3ccc(C)c(C)c3)c2C2CCNCC2)cc1OC,·,·,·,·,44.7µM*,-5.5
COCCn1c(C)cc(O)c(C(c2ccc(Cl)cc2)N2CCN(c3ccccc3)CC2)c1=O (centres undefined),·,·,·,·,2.82µM*,10.7
COC(=O)N/N=C/c1ccc([N+](=O)[O-])s1,-38.4%,8.28µM*,?,14.7µM*,-22.1%,-28.5
COc1ccc(-c2cc(C(=O)N3CCN(c4ccccc4)CC3)c3ccccc3n2)cc1OC,-0.8%,·,?,?,-1.3%,133.3
CC(=O)Nc1c([N+](=O)[O-])cc(C)c(Cl)c1[N+](=O)[O-],-3.0%,-8.3%,4.3%,?,-30.9%,-77.0*
COC(=O)c1ccc2c(c1)N(CC(=O)Nc1cccc(C(F)(F)F)c1)C(=O)c1ccccc1S2,·,·,·,·,-0.5%,-17.7
CC(C)(C)NC(=O)c1ccncc1,-1.9%,10.4µM*,10.1%,·,4.8%,-12.9
COc1ccc(S(=O)(=O)N2CCOC23CCN(S(C)(=O)=O)CC3)cc1,-1.1%,1.6%,-2.3%,-3.9%,4.5%,-14.9
CN(C)CCn1cnc2c(c1=N)C(c1ccccc1)c1ccc3ccccc3c1O2 (centres undefined),1.4%,5.22µM*,12.6µM*,5.22µM*,-10.4%,-97.7*
CCn1c(C(=O)Nc2cc(C)cc(C)c2)cc2sc(Cl)cc21,·,·,·,·,0.5%,-17.9
COc1ccc(Nc2nc(N3CCN(S(=O)(=O)N(C)C)CC3)nc3ccccc23)cc1,3.5%,8.28µM*,11.2µM*,10.4µM*,2.0%,-84.7*
CCCCN1CC(N2CCN(CCN(C)C)CC2)CS1(=O)=O (centres undefined),·,·,·,·,·,-25.0
COc1ccc(C)cc1NC(=O)CC1NCCNC1=O (centres undefined),·,·,·,·,0.5%,1.1
Cc1cc(OCC(=O)Nc2ccc(N3CCN(C)CC3)cc2)ccc1Cl,-8.4%,?,?,-24.5%,-23.1%,17.1
